{
  "source": "PubChem BioAssay (NCATS)",
  "note": "Results filed as inconclusive are left out. Activity calls are given as the source filed them. Unless noted, calls follow the shape of the dose curve; as a rule, active = well fitted activation curve with a large enough effect in the main read-out, with a control signal flat (not every such curve was filed as active); inconclusive = small, poorly fitted or top-dose-only effect, or effect the other way, or a change in a side signal; inactive = flat fitted curve, though single readings scatter. Also: % of control where 0% means no effect.",
  "data": [
    {"biological_target": "3',5'-cyclic-AMP phosphodiesterase 4B (Homo sapiens) (UniProt Q07343)", "sequence (Q07343 whole entry, looked up)": "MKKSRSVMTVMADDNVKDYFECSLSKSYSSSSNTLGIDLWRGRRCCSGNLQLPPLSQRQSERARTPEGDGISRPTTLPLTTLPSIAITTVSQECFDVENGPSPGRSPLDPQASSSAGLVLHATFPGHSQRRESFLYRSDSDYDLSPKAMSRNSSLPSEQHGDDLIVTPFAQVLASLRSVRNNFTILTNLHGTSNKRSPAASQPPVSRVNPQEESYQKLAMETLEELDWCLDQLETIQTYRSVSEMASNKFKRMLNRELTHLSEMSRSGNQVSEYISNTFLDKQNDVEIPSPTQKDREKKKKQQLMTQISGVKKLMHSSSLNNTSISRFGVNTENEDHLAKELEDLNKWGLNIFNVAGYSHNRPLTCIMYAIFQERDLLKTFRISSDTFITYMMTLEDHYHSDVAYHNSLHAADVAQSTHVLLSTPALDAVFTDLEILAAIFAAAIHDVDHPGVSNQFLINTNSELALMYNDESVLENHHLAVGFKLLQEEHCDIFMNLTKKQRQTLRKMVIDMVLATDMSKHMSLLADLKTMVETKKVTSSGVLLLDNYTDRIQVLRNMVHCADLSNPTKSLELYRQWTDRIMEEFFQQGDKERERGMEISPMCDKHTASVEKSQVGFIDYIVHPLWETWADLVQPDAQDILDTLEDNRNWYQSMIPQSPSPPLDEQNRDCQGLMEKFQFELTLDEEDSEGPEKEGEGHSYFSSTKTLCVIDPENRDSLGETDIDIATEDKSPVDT", "assay": "qHTS Assay for Inhibitors of PDE-IV (AID 607)", "settings": "HEK293 ACTOne CNG channel cells, membrane potential fluorescence; series mostly up to 22.9 µM; activation (PDE inhibition): at the top concentration", "summary_of_the_method": "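ACTOne HEK293 cells carry a modified cAMP-gated CNG channel and express endogenous PDE4; plated 1000 cells/well, compounds up to 22.9 uM final. Membrane-potential dye fluorescence (ex 535/em 590) was read; parental cells received 10 uM forskolin + 100 uM RO 20-1724.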", "values": [
      {"smiles": "N=C(N)SCCSC(=N)N", "activation (PDE inhibition)": "1.9% (inactive)"},
      {"smiles": "Cc1c(C(=O)O)nc(/C=C\\C(=O)O)[nH]c1=O", "activation (PDE inhibition)": "10.1% (inactive)"},
      {"smiles": "O=C(Nc1ccc2ncccc2c1)Nc1ccc2ncccc2c1", "activation (PDE inhibition)": "-6.05% (inactive)"},
      {"smiles": "Cc1ccc(S(=O)(=O)Oc2cc(S(=O)(=O)O)cc3cc(S(=O)(=O)O)cc(N)c23)cc1", "activation (PDE inhibition)": "3.95% (inactive)"},
      {"smiles": "COc1ccc(NC(=S)Nc2ccccc2)cc1", "activation (PDE inhibition)": "-5.92% (inactive)"},
      {"smiles": "Cn1cnc([N+](=O)[O-])c1Sc1nc(N)nc2c1ncn2Cc1ccccc1", "activation (PDE inhibition)": "7.59% (inactive)"},
      {"smiles": "N=C(N)SCc1cc(Cl)cc(Cl)c1O", "activation (PDE inhibition)": "5.3% (inactive)"},
      {"smiles": "C[C@@](N)(/C=C\\c1ccccc1)C(=O)O", "activation (PDE inhibition)": "-6.18% (inactive)"},
      {"smiles": "O=C(O)C1(Nc2ccc(Cl)cc2)CCCC1", "activation (PDE inhibition)": "7.87% (inactive)"},
      {"smiles": "NS(=O)(=O)c1ccc(N=C2C(=O)Nc3ccccc32)cc1", "activation (PDE inhibition)": "-2.44% (inactive)"},
      {"smiles": "COCCn1c(=O)c(-c2cc(F)cc(F)c2)nc2cnc(Oc3ccccc3)nc21", "activation (PDE inhibition)": "21.2% (inactive)"},
      {"smiles": "O=C(O)C(Sc1ccc(Cl)cc1)Sc1ccc(Cl)cc1", "activation (PDE inhibition)": "5.94% (inactive)"},
      {"smiles": "N=c1nc(N)nc(N)n1-c1ccc(S(N)(=O)=O)cc1", "activation (PDE inhibition)": "1.02% (inactive)"},
      {"smiles": "CN(C)Cc1ccc(O)c(CN(C)C)n1", "activation (PDE inhibition)": "0.157% (inactive)"},
      {"smiles": "COC(=O)[C@]1(C)CCC(c2ccc(C)cc2)=C(CC(=O)O)C1", "activation (PDE inhibition)": "-0.929% (inactive)"},
      {"smiles": "Cc1cc(CN2CCCCC2)c(O)c(CN2CCCCC2)c1", "activation (PDE inhibition)": "5.1% (inactive)"},
      {"smiles": "CCO[P@]1(=O)OC[C@@H]2O[C@H](n3cnc4c(N)ncnc43)[C@H](O)[C@@H]2O1", "activation (PDE inhibition)": "-2.42% (inactive)"},
      {"smiles": "O=C(NCCO)c1ccc(Cl)cc1", "activation (PDE inhibition)": "6.96% (inactive)"},
      {"smiles": "C/C(=N/S(=O)(=O)c1ccc(Cl)c(Cl)c1)OCC(C)(C)C", "activation (PDE inhibition)": "7.06% (inactive)"}
    ]},
    {"test_system": "not listed separately", "assay": "qHTS Assay for Identification of Small Molecule Agonists for Hypoxia Response Element Signaling Pathway (AID 914; active = well fitted activation curve with a large enough effect in the signal ratio, with a control signal flat, not every such curve was filed as active; the % refers to the signal ratio)", "settings": "ME-180 HRE-bla reporter, beta-lactamase ratio, CoCl2, 17 h; activation: hits give high values", "summary_of_the_method": "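Compounds in a titration series were added to ME-180 reporter cells alongside an EC50 level of CoCl2. After 17 hours, beta-lactamase activity was read as the 460nm/530nm emission ratio of CCF4, giving AC50 values.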", "values": [
      {"smiles": "O=S(=O)(O)CCCc1cccc2ccccc12", "activation": "-2.01% (inactive)"},
      {"smiles": "CC(C)(Oc1ccc(-c2cccc3ccccc23)cc1)C(=O)O", "activation": "-19.2% (inactive)"},
      {"smiles": "O[C@@H](COc1cccc2ccccc12)CN1CCOCC1", "activation": "3.28% (inactive)"},
      {"smiles": "FC(F)(F)c1nc(SCc2ccc(Cl)cc2)n[nH]1", "activation": "8.01% (inactive)"},
      {"smiles": "O=C1c2ccccc2-c2ccc(NC(=O)[C@H]3CCCC[C@@H]3C(=O)O)cc21", "activation": "-7.45% (inactive)"},
      {"smiles": "CCOC(=O)C1=C(C)NC(=O)N[C@@H]1c1coc2cc(C)cc(C)c2c1=O", "activation": "23.8% (inactive)"},
      {"smiles": "OCCCSCCO", "activation": "7.65% (inactive)"},
      {"smiles": "CC1=N[C@@](C)(COC(=O)[C@]2(C)N[C@](C)(CO)CO2)COC1=O", "activation": "5.98% (inactive)"},
      {"smiles": "NCC[C@H](N)C(=O)O", "activation": "-6.29% (inactive)"},
      {"smiles": "O=S(=O)(c1ccccc1)N1CN2CN(C1)CN(S(=O)(=O)c1ccccc1)C2", "activation": "-1.12% (inactive)"},
      {"smiles": "NC(=O)Nc1n[nH]c(-c2ccccc2)n1", "activation": "12.6% (inactive)"},
      {"smiles": "C[C@@]1(C(=O)O)CCC[C@@H]1C(=O)O", "activation": "4.07% (inactive)"},
      {"smiles": "CCOC(=O)C(C)(C)[C@H](O)C(C)C", "activation": "11.4% (inactive)"},
      {"smiles": "N=C(N)[C@H](N=Nc1ccccc1)C(N)=O", "activation": "1% (inactive)"},
      {"smiles": "O=C(Cn1ccc(=O)[nH]c1=O)Nc1ccc(C(=O)O)c(O)c1", "activation": "6.06% (inactive)"},
      {"smiles": "N[C@@H](Cc1c[nH]c2ccc([N+](=O)[O-])cc12)C(=O)O", "activation": "-2.55% (inactive)"},
      {"smiles": "Nc1nc(-c2cccc([N+](=O)[O-])c2)cc(-c2cc(-c3cccc([N+](=O)[O-])c3)nc(N)n2)n1", "activation": "18.2% (inactive)"},
      {"smiles": "O=C(O)CC[C@@]1(c2ccccc2)NC(=O)NC1=O", "activation": "-0.349% (inactive)"},
      {"smiles": "NS(=O)(=O)c1ccc(N=Nc2ccc(O)c(C(=O)O)c2)cc1", "activation": "12.3% (inactive)"},
      {"smiles": "N=C(N)SCCSC(=N)N", "activation": "-2.21% (inactive)"},
      {"smiles": "Cc1c(C(=O)O)nc(/C=C\\C(=O)O)[nH]c1=O", "activation": "12.3% (inactive)"},
      {"smiles": "O=C(Nc1ccc2ncccc2c1)Nc1ccc2ncccc2c1", "activation": "-12.2% (inactive)"},
      {"smiles": "Cc1ccc(S(=O)(=O)Oc2cc(S(=O)(=O)O)cc3cc(S(=O)(=O)O)cc(N)c23)cc1", "activation": "-7.4% (inactive)"},
      {"smiles": "COc1ccc(NC(=S)Nc2ccccc2)cc1", "activation": "8.18% (inactive)"},
      {"smiles": "Cn1cnc([N+](=O)[O-])c1Sc1nc(N)nc2c1ncn2Cc1ccccc1", "activation": "-1.88% (inactive)"},
      {"smiles": "N=C(N)SCc1cc(Cl)cc(Cl)c1O", "activation": "-24.5% (inactive)"},
      {"smiles": "C[C@@](N)(/C=C\\c1ccccc1)C(=O)O", "activation": "-2.86% (inactive)"},
      {"smiles": "O=C(O)C1(Nc2ccc(Cl)cc2)CCCC1", "activation": "0.664% (inactive)"},
      {"smiles": "NS(=O)(=O)c1ccc(N=C2C(=O)Nc3ccccc32)cc1", "activation": "-6.17% (inactive)"},
      {"smiles": "COCCn1c(=O)c(-c2cc(F)cc(F)c2)nc2cnc(Oc3ccccc3)nc21", "activation": "20.9% (inactive)"},
      {"smiles": "O=C(O)C(Sc1ccc(Cl)cc1)Sc1ccc(Cl)cc1", "activation": "-0.83% (inactive)"}
    ]}
  ]
}
